# This is a sample that favours compounds with a hit; in the whole collection about 2.7% have one here.
# SENP8 block-1 – inhibitors of human SENP8 protease; hit rate 0.64% among 360,000; Q96LD8; recombinant SENP8, Nedd8 substrate fluorescence; inhibition, % at 20 µM; in the data active means inhibition mostly above about 40%, no sharp cut-off; inactive means mostly below about 27%
# SENP7 block – blocks the human protease SENP7; Q9BQF6; recombinant SENP7, Z-RLRGG-aminoluciferin luminescence, 40 min; inhibition, % at 5 µM; hit rate 1.5% among 330,000; AID 434973;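 active means inhibition above about 50% at the single test dose, limit read from the data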;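 further: plate controls were DMSO with enzyme for no effect and no enzyme buffer wells for full effect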
# Target sequence (Q9BQF6 706-1050 limits assumed): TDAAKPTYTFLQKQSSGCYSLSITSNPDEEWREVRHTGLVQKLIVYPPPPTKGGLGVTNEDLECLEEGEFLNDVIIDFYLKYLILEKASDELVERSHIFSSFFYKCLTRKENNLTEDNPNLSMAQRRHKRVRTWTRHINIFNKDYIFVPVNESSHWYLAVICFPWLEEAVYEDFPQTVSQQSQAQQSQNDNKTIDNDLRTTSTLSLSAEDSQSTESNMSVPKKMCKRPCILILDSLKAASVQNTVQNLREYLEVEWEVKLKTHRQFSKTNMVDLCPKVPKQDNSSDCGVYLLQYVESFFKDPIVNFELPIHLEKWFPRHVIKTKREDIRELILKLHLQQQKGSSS
# SENP8 block-2 – inhibitors of human SENP8 protease | Q96LD8 | purified SENP8, Z-RLRGG-aminoluciferin cleavage, luminescence | inhibition, % at 10 µM | hit rate 1.2% among 330,000; in the data active means inhibition above about 50%
# HSP90 inh – inhibitors of HSP90 luciferase refolding in rabbit reticulocyte lysate | luciferase refolding luminescence, 3 h | inhibition, % at 5.6 µM | hit rate 0.91% among 290,000;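 active means inhibition above the screen-wide mean plus 3 SD, computed separately per campaign, cut at about 16% in these data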;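 further: 0% = DMSO wells and 100% = 60 µM geldanamycin wells; inhibitors lower the luminescence because luciferase stays unfolded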
# SENP6 inh – blocks the human protease SENP6; Q9GZR1; Recombinant SENP6 catalytic domain, aminoluciferin luminescence; inhibition, % at 10 µM; hit rate 1.8% among 330,000; AID 2599;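 active means inhibition above about 50% at the single tested dose, limit read from the data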;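 further: plate controls were DMSO wells with enzyme for no effect and DMSO wells lacking enzyme for full effect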
# SENP8 confirm – confirmation of human SENP8 protease inhibitors | shares compounds with SENP7 block | Recombinant SENP8, Z-RLRGG-aminoluciferin luminescence, 60 min | inhibition, % at 12.5 µM | hit rate 40% among 6,200;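 active means mean inhibition across replicates above about 50%, limit read from the data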
# SENP6 confirm – confirmation of human SENP6 protease inhibitors; inhibition, % at 12.5 µM; AID 488915; recombinant SENP6, Z-RLRGG-aminoluciferin luminescence; shares compounds with SENP7 block; hit rate 58% among 6,200
# SENP7 confirm – confirmation of human SENP7 protease inhibitors; recombinant SENP7, Z-RLRGG-aminoluciferin luminescence, 40 min; inhibition, % at 12.5 µM; shares compounds with SENP7 block; hit rate 69% among 6,200
# Casp3 SENP sel – selectivity test for SENP inhibitors: human caspase-3 inhibition; AID 488918; purified caspase-3, Z-DEVD-aminoluciferin luminescence, 60 min; shares compounds with SENP7 block; hit rate 60% among 6,200; inhibition, % at 12.5 µM;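 active means mean inhibition above about 50%, limit read from the data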;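 further: plate controls were enzyme with DMSO for no effect and wells without caspase-3 for full effect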
# Target sequence (P42574 28-227 limits assumed): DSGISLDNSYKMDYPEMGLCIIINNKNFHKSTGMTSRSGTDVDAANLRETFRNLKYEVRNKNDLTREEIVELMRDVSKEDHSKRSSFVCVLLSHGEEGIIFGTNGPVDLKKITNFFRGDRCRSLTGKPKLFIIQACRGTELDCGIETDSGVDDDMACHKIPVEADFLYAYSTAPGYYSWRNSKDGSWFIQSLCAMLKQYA
# SENP luc ctr – luminescence interference (SENP counter-screen). hit rate 39% among 6,200. Pre-incubated SENP8/Z-RLRGG-aminoluciferin, luciferase luminescence interference. inhibition, % at 12.5 µM. AID 488919. shares compounds with SENP7 block;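 active means mean inhibition above about 50% when retested at one dose, limit read from the data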;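 further: plate controls were DMSO wells with completed reaction for no effect and substrate without enzyme for full effect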
# * marks the source's active call; other numbers are inactive results; · = not tested or not shown.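 How the source made its calls, unless noted: active means mean inhibition above about 50% in the one-dose retest (limit read from the data); inactive means the rest.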
SMILES,SENP8 block-1,SENP7 block,SENP8 block-2,HSP90 inh,SENP6 inh,SENP8 confirm,SENP6 confirm,SENP7 confirm,Casp3 SENP sel,SENP luc ctr
Cc1ccc(S(=O)(=O)NC2(C(F)(F)F)C(=O)Nc3c2c(=O)[nH]c(=O)n3-c2ccccc2)cc1 (configuration not stated),20,5,1,4,-12,·,·,·,·,·
Cc1ccccc1-c1cc(-c2ccccc2O)on1,-1,97*,81*,-1,91*,95*,96*,100*,84*,93*
Oc1ccc(Cl)cc1/C=C/c1ccc2cccc(O)c2n1,-73,-9,-9,0,30,·,·,·,·,·
Cc1cnc(C(=O)N2CCCC(C(=O)c3ccc(C(C)(C)C)cc3)C2)cn1 (configuration not stated),3,-3,-1,1,-13,·,·,·,·,·
COc1ccccc1-c1nc(-c2ccc(Br)o2)no1,0,78*,78*,4,83*,5,59*,55*,42,65*
O=C(COc1ccc(Cl)cc1Cl)Nc1ccc(C(=O)Nc2ccccc2C(=O)O)cc1,-25,-4,-10,-5,0,·,·,·,·,·
O=C(Oc1ccc(-c2cn3c(n2)SCC3)cc1)c1ccccc1,26,71*,0,2,40,12,22,16,51*,26
COCCNC(=O)/C(C#N)=C/c1cccc(/C=C(\C#N)C(=O)NCCOC)c1,9,·,·,-4,·,·,·,·,·,·
COc1ccc(C(=O)Nc2sc3c(c2C(=O)O)CC(C)(C)OC3)cc1,-278,43,44,-4,63*,8,56*,0,50*,2
CC1=NC(=O)C(N=Nc2cccc(O)c2)N1c1ccccc1 (configuration not stated),17,-5,24,-1,2,·,·,·,·,·
NCCNC(=O)c1c(NC(=O)c2ccccc2)sc2c1CCCC2,-149,4,-4,12,0,·,·,·,·,·
Cc1csc(NC(=O)c2cc(C)nc3ccccc23)n1,10,-4,3,5,-3,·,·,·,·,·
COc1ccccc1CNC(=O)CCc1nc2ccccc2c(=O)[nH]1,6,-4,-5,6,-4,·,·,·,·,·
CSc1ccc(C2C(C(=O)c3ccco3)=C(O)C(=O)N2c2nnc(SC)s2)cc1 (configuration not stated),-75,10,43,7,75*,17,15,0,5,19
CCN1C(=O)C(=O)N(CC(=O)N(C)CC(=O)Nc2ccccc2C(F)(F)F)C1=O,1,2,-2,·,-11,·,·,·,·,·
O=C(N/N=C/c1ccc2c(c1)OCO2)c1cccs1,-148,89*,84*,4,76*,92*,93*,100*,94*,90*
CCOC(=O)[C@H]1[C@H]2COc3ccc(C)cc3[C@@H]2N2C(=O)CN(CC3CCCO3)C(=O)[C@@]12C (some centres not stated),10,-2,7,·,0,·,·,·,·,·
CN(C)c1ccc(C(=O)c2ccccc2)cc1,-28,10,9,-4,21,·,·,·,·,·
O=C(NNc1cccc(Cl)n1)Nc1ccc(Cl)cc1,-2,-10,-6,-11,11,·,·,·,·,·
CC(=O)Nc1ccc(NC(=O)CCn2c(=S)oc3ccccc32)cc1,2,-12,-10,0,-3,·,·,·,·,·
COc1cccc(C(=O)O[C@H]2[C@H](C)NS(=O)(=O)[C@H]3C[C@@H]4C=C[C@]23O4)c1,8,-2,-9,·,68*,11,3,-1,-5,-5
CNC(C)C#Cc1ccc2c(=O)c3cc(C)c(C)cc3oc2c1 (configuration not stated),-316,-4,67*,·,93*,33,23,47,30,71*
Cc1ccc(-c2cc(C(F)(F)F)c(C#N)c(=O)[nH]2)cc1,-438,21,68*,-2,76*,65*,66*,57*,61*,49
COC(=O)c1c(-c2c(Cl)cccc2Cl)noc1NC(=O)N(C)C,12,-4,5,-1,-9,·,·,·,·,·
COc1ccc(CN2CCN(c3cccc(C)c3C)CC2)cc1OC,20,-2,-1,3,7,·,·,·,·,·
SMILES,SENP8 block-1,SENP7 block,SENP8 block-2,HSP90 inh,SENP6 inh,SENP8 confirm,SENP6 confirm,SENP7 confirm,Casp3 SENP sel,SENP luc ctr
Cc1ccc(/C(N)=N/OC(=O)c2ccc(F)cc2)cc1,7,61*,18,-3,40,0,25,69*,62*,25
Cc1ccccc1NC(=O)CN1CCN(Cc2ccccc2)CC1,5,0,7,-1,2,·,·,·,·,·
Cc1c(NC(=O)c2c(NC(=O)CNC3CC3)sc3c2CCCC3)c(=O)n(-c2ccccc2)n1C,15,-6,-8,3,-21,·,·,·,·,·
O=C(O)c1ccc(SCc2ccccc2)nc1,9,-1,56*,·,76*,7,72*,92*,91*,80*
CSc1ccccc1NC(=O)Nc1ccc(F)c(Cl)c1,13,87*,68*,-3,77*,1,76*,96*,68*,72*
Cc1cc(=O)[nH]c(N/N=C/c2cc(C)n(-c3ccccc3)c2C)n1,-263,13,36,9,66*,66*,64*,87*,76*,16
CC(=O)NC1=C(N(C)C2CCS(=O)(=O)C2)C(=O)c2ccccc2C1=O (configuration not stated),66*,25,28,0,67*,45,74*,42,4,-3
Cc1ccccc1-c1nc(-c2cccnc2)no1,7,53*,36,5,60*,25,60*,84*,67*,31
CCCNC(=O)C1(C)CCN(C(=O)c2cc(C)n(C(C)(C)C)n2)C1 (configuration not stated),-2,·,·,·,·,·,·,·,·,·
N/C(=N\OC(=O)c1ccc(F)cc1)c1ccccc1,16,98*,91*,-4,97*,96*,96*,102*,97*,94*
CN(C)c1ccc(C=C2SC(=S)NC2=O)cc1,39,·,·,·,·,·,·,·,·,·
O=C1c2ccccc2C(=O)C1c1ccc(Br)cc1,8,1,93*,-2,94*,96*,94*,100*,89*,95*
COc1cccc(-c2cc(C(=O)N3CCCCCC3)no2)c1,13,45,48,15,67*,62*,61*,85*,62*,49

# Bioassay records: PubChem BioAssay, several laboratories
